Sampled rows, rich in hits. Any-hit rate of the full collection: about 2.6%.
PKA-R2B activ = activators of PKA-R2B holoenzyme, primary screen, biochemical, fluorescence polarization, Cy5-IP20, human; cAMP-dependent protein kinase catalytic subunit beta (Homo sapiens) + cAMP-dependent …; PKA-R2B holoenzyme dissociation; R2B truncated from residue 108, S112A mutant; 0% DMSO only, 100% 113 µM cGMP; activation, % at 11.4 µM; actives 0.079% (n = 340,000); AID 504700, 2011;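 active = activation above a cutoff set at the mean over all compounds plus 3 SD, cut at about 18% in these data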;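 note: higher means more holoenzyme dissociation and a rise in polarization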
Target sequence (P31323 whole entry, looked up, other chains not shown, the tested form may be a part): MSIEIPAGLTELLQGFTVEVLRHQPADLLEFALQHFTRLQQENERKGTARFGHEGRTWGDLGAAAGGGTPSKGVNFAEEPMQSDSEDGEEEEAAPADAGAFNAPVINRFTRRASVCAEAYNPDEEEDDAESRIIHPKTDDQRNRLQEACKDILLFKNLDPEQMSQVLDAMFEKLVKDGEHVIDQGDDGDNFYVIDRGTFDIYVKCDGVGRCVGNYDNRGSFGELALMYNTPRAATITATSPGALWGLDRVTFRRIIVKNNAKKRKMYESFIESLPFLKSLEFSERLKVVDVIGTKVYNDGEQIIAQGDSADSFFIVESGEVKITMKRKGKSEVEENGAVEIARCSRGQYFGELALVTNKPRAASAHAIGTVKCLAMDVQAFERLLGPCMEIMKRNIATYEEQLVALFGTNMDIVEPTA
PAFAH1B3 FP inh = PAFAH1B3 enzyme inhibitors, primary screen, biochemical, fluorescence polarization, human; recombinant PAFAH1B3, FP-rhodamine probe; inhibition, % at 3.39 µM; actives 0.28% (n = 340,000); AID 492972, 2010;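 active = inhibition above the screen-wide average of all tested compounds plus 3 SD, cut at about 25% in these data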
Target sequence (Q15102 whole entry, looked up): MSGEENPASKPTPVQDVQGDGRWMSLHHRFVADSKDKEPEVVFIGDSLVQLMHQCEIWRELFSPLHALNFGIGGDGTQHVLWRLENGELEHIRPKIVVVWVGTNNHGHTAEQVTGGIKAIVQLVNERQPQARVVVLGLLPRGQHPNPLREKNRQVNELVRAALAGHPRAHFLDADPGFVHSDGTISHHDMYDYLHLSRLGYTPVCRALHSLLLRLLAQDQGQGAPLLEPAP
pPAFAH inh = pPAFAH enzyme inhibitors, primary screen, biochemical, fluorescence polarization, human; Platelet-activating factor acetylhydrolase (Homo sapiens), Q13093; AID 463082, 2010; recombinant pPAFAH, FP-rhodamine probe fluorescence polarization; actives 1.5% (n = 330,000); inhibition, % at 3.39 µM;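 active = inhibition above the mean inhibition across the screen plus 3 SD, cut at about 25% in these data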;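 note: inhibitors block binding of the rhodamine activity-based probe so polarization drops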
PAFAH1B2 FP inh = PAFAH1B2 enzyme inhibitors, primary screen, biochemical, fluorescence polarization, human; Platelet-activating factor acetylhydrolase IB subunit alpha2 (Homo sapiens), P68402; recombinant PAFAH1B2, FP-rhodamine activity probe; inhibition, % at 3.39 µM; actives 1.2% (n = 340,000); AID 492953, 2010;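 active = inhibition above the mean of all tested compounds plus 3 SD, cut at about 24% in these data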
PKA-R1A act = activators of PKA-R1A holoenzyme, primary screen, biochemical, fluorescence polarization, Cy5-IP20, bovine R1A, mouse PKAc; cAMP-dependent protein kinase type I-alpha regulatory subunit (Bos taurus) + …; PKA-R1A dissociation; scaled: DMSO 0%, 113 µM cGMP 100%; activation, % at 11.4 µM; actives 0.083% (n = 340,000);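 active = percent activation above the mean of all tested compounds plus 3 SD, cut at about 19% in these data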;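 note: higher means more PKAc released from R1A so a rise in polarization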
PAFAH2 FP inh = PAFAH2 enzyme inhibitors, primary screen, biochemical, fluorescence polarization, human | Platelet-activating factor acetylhydrolase 2, cytoplasmic (Homo sapiens), Q99487 | recombinant PAFAH2, FP-rhodamine activity probe | inhibition, % at 3.39 µM | actives 0.99% (n = 340,000) | AID 492956, 2010;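 active = inhibition above the mean over all tested compounds plus 3 SD, cut at about 30% in these data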;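 note: inhibitors block probe labeling of enzyme so polarization drops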
pPAFAH confirm = pPAFAH (PLA2G7) enzyme inhibitors, confirmation, biochemical, fluorescence polarization, human; shares compounds with pPAFAH inh; inhibition, % at 3.39 µM; recombinant pPAFAH, FP-Rh probe fluorescence polarization; actives 72% (n = 2,300);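 active = mean inhibition of the triplicate above the hit cutoff set for the earlier primary screen, cut at about 25% in these data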
Of the large screens only hits and unclear results are named; the others gave an inactive call (follow-up assays come after a bar, where shown).

COc1ccc(S(=O)(=O)N2CCC3(CC2)CC(=O)c2ccccc2O3)cc1OC	none
O=C(Oc1ccc(Oc2ccccc2)cc1)N1CCC(O)CC1	pPAFAH inh 94 | pPAFAH confirm 92
Cc1ccc(N2CCN(/N=C/c3ccncc3)CC2)cc1	none
C=CCOc1ccc(C(=O)c2ccccc2)c(OCC(=O)NC2(C#N)CCCC2)c1	pPAFAH inh 35 | pPAFAH confirm inactive
O=C(CSc1nnc(-c2ccco2)c(-c2ccco2)n1)c1ccccc1	pPAFAH inh 54, PAFAH2 FP inh 33 | pPAFAH confirm inactive
CCOC(=O)c1c(C)[nH]c(N=Nc2cc(C(=O)O)cc(C(=O)O)c2)c1C	pPAFAH inh 35 | pPAFAH confirm inactive
Cc1cc(SCC(=O)c2ccc(O)c(O)c2)n2nc(C)c(-c3ccccc3)c2n1	pPAFAH inh 72 | pPAFAH confirm 88
COc1ccccc1NC(=O)COC(=O)c1ccc(S(=O)(=O)NCc2ccco2)cc1	none
Cc1cc(/C=C2\SC(=S)NC2=O)c(C)[nH]1	pPAFAH inh 46 | pPAFAH confirm inactive
N#CCCN(C(=O)COC(=O)c1ccc(S(=O)(=O)Nc2ccccc2)cc1)c1ccccc1	pPAFAH inh 35 | pPAFAH confirm inactive
CC(CN1CCOCC1)OC(=O)Cc1ccc(Cl)cc1 (configuration not stated)	pPAFAH inh 54 | pPAFAH confirm inactive
CC1CCN(S(=O)(=O)c2cc(C(=O)N3CCN(c4ccccc4)CC3)ccc2Br)CC1	none (no result: PAFAH1B3 FP inh, pPAFAH inh, PAFAH1B2 FP inh, PAFAH2 FP inh)
Cc1ccc(NC(=O)NNS(=O)(=O)c2ccc(Br)cc2)cc1	none
N#CCN(CC#N)C(=O)C1c2ccccc2Oc2ccccc21	pPAFAH inh 62 | pPAFAH confirm inactive
O=C(O)CCc1ccc(-c2ccccc2)n1Cc1ccco1	none
CNc1ncnc2c1ncn2-c1ccccc1	none (no result: pPAFAH inh)
COc1ccccc1-n1c(SCC(=O)Nc2cccc3ccccc23)nc(O)cc1=O	pPAFAH inh 38 | pPAFAH confirm inactive
O=C(COc1ccc(Br)cc1)Nc1ccccc1N1CCCC1	pPAFAH inh 59 | pPAFAH confirm inactive
O=C(/C=C/c1ccc(O)c(O)c1)c1ccc(S(=O)(=O)N2CCCCCC2)cc1	pPAFAH inh 50 | pPAFAH confirm 89
Cc1ccc(NS(=O)(=O)c2ccc(-c3ccc(=O)[nH]n3)o2)cc1	pPAFAH inh 36 | pPAFAH confirm inactive
CCc1csc(CCNC(=O)C2CCC(=O)N(Cc3cccc(C(F)(F)F)c3)C2)n1 (configuration not stated)	none
O=C(CSc1nnc(NC(=O)C2CC(=O)N(c3ccccc3)C2)s1)NCc1ccco1 (configuration not stated)	none
COc1cc(CN2CCCC(N3CCN(c4ccccc4C)CC3)C2)cc(Cl)c1O (configuration not stated)	none
COc1ccc(CC(=O)Nc2cccc(/C(C)=N/NC(=O)c3cccc([N+](=O)[O-])c3)c2)cc1	pPAFAH inh 80 | pPAFAH confirm inactive
NNC(=O)c1cc2ccccc2cc1O	pPAFAH inh 43 | pPAFAH confirm inactive
CCOC(=O)c1sc(N/N=C/c2cc(Br)c(O)c(OC)c2)nc1C	pPAFAH inh 35 | pPAFAH confirm 26
CC1([N+](=O)[O-])COC2(CCCCC2)OC1	none (no result: pPAFAH inh)
CN(C(=O)CC1C(=O)NCCN1Cc1ccc(F)c(F)c1)C1CCOCC1 (configuration not stated)	pPAFAH inh 59 | pPAFAH confirm inactive
O=Cc1ccc(C(=O)OCC(=O)N2CCCC2)cc1	none
O=C(O)c1cc(Cl)c2c(c1)[C@@H]1C=CC[C@@H]1[C@H](c1ccc(S(=O)(=O)N3CCOCC3)cc1)N2	pPAFAH inh 46, PAFAH2 FP inh 41 | pPAFAH confirm inactive
OC1(c2ccc(Cl)cc2)CCN(Cc2cn[nH]c2-c2ccc(F)cc2)CC1	pPAFAH inh 58 | pPAFAH confirm inactive
COc1ccc(-n2c(C)cc(/C=C3\SC(=O)NC3=O)c2C)cc1	pPAFAH inh 40 | pPAFAH confirm inactive
O=C(NCCc1ccccc1)c1ccc2c(=O)[nH]c3c(C(=O)NCC4CCCO4)sc(=S)n3c2c1 (configuration not stated)	PAFAH1B3 FP inh 30, pPAFAH inh 71, PAFAH1B2 FP inh 50 | pPAFAH confirm 84
N=C1SC(c2ccccc2)C(=O)N1c1ncc(Cc2ccccc2Cl)s1 (configuration not stated)	pPAFAH inh 58 | pPAFAH confirm 71
CC(Oc1ccccc1)C(=O)Nc1ccc(S(=O)(=O)Nc2nccs2)cc1 (configuration not stated)	none
CCCCNC(=O)c1sc(=S)n2c1[nH]c(=O)c1ccccc12	PAFAH1B3 FP inh 31, pPAFAH inh 35, PAFAH1B2 FP inh 26, PAFAH2 FP inh 38 | pPAFAH confirm 63
O=C(NCC1CCCO1)c1ccc2c(c1)N(Cc1ccc(Cl)cc1)CCS2 (configuration not stated)	none (no result: PAFAH1B3 FP inh, pPAFAH inh, PAFAH1B2 FP inh, PAFAH2 FP inh)
CCOc1ccc(NS(=O)(=O)c2ccc(C(=O)NCC3(N(C)C)CCCCC3)cc2)cc1	pPAFAH inh 52 | pPAFAH confirm 45
O=C(CCCCCN1C(=O)c2cccc3cccc(c23)C1=O)NCc1cccnc1	pPAFAH inh 49 (no result: PKA-R2B activ, PAFAH1B3 FP inh, PAFAH1B2 FP inh, PKA-R1A act, PAFAH2 FP inh) | pPAFAH confirm inactive
NS(=O)(=O)c1cccc(NS(=O)(=O)c2ccc(/C=C/C(=O)OCC(=O)c3ccc(Br)cc3)cc2)c1	none
Cc1ccccc1NC(=O)c1sc2nc3c(c(-c4ccco4)c2c1N)CCC3	pPAFAH inh 36 | pPAFAH confirm inactive
CCOc1ccc(S(=O)(=O)Nc2ncn[nH]2)cc1	none
Cc1nc2cc(C(=O)OCC(=O)NC3CCS(=O)(=O)C3)ccc2n1-c1ccccc1 (configuration not stated)	none
CCCCN(CC)C(=O)c1oc2ccc(S(=O)(=O)N3CCCC3)cc2c1C	none
COc1ccc(OC)c(C2CC(=O)N3CN(c4ccccc4)CSC3=C2C#N)c1 (configuration not stated)	none

Screens: PubChem BioAssay, The Scripps Research Institute Molecular Screening Center
